# Active and inactive are the calls of the source.
# How the values were obtained:
# [1] = optical density shifts of acrAB sulA E. coli – strain DRC41, OD650, 48 h, E. coli filamentation inducer project, primary screen (AID 1152); conditions: higher = more signal, called active from +8 up or from −8 down;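 further: E. coli MC1000 strain DRC41 lacking acrAB efflux pump and sulA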
# [2] = probe aLefty1 binding on compound microarray – biochemical, small-molecule microarray, 635/667 nm fluorescence, primary screen (AID 1153); conditions: higher = more signal;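 further: score merges spot fluorescence with signal-to-noise ratio from the scanned slide images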
# [3] = plasmodial surface anion channel blockers, osmotic lysis – cell-based, P. falciparum Indochina, OD700, 1 h, primary screen (AID 1154); conditions: P. falciparum Indochina infected RBC osmotic lysis, higher = more signal, called active from +8 up or from −8 down
# [4] = plasmodial surface anion channel blockers, osmotic lysis – cell-based, P. falciparum Indochina, OD700, 2 h, primary screen (AID 1155);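 further: lysis reports solute entry through the parasite surface anion channel PSAC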; conditions: P. falciparum Indochina infected erythrocytes, higher = more signal, called active from +8 up or from −8 down
# [5] = changes in parasitized red cell lysis, either direction – P. falciparum Indochina, OD700, 3 h, PSAC antagonist project, primary screen (AID 1156); conditions: P. falciparum-infected erythrocytes, osmotic lysis, higher = more signal, called active from +8 up or from −8 down
# [6] = plasmodial surface anion channel blockers, osmotic lysis – cell-based, P. falciparum Indochina, OD700, 18 h, primary screen (AID 1157); conditions: P. falciparum Indochina infected erythrocytes, osmotic lysis OD700, 18 h; higher = more signal, called active from +8 up or from −8 down
# [7] = S6 kinase pathway phospho-S6 level changes – cell-based, A549, cytoblot, luminescence, serum-stimulated, primary screen (AID 1158); conditions: 5 h, higher = more signal;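 further: serum-stimulated A549 lung adenocarcinoma cells; signal is phosphorylated S6 detected by cytoblot immunostaining with HRP secondary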
# [8] = target: NADPH oxidase 2 (Homo sapiens) (UniProt P04839); assay: compounds shifting NOX2 Amplex Red fluorescence – cell-based, HEK293-NOX2, PMA-stimulated, NOX inhibitor project, primary screen (AID 1159); conditions: 45 min, higher = more signal, called active from +8 up or from −8 down; further: test concentration not given here
# Sequence of NADPH oxidase 2 (Homo sapiens) (P04839 whole entry, looked up): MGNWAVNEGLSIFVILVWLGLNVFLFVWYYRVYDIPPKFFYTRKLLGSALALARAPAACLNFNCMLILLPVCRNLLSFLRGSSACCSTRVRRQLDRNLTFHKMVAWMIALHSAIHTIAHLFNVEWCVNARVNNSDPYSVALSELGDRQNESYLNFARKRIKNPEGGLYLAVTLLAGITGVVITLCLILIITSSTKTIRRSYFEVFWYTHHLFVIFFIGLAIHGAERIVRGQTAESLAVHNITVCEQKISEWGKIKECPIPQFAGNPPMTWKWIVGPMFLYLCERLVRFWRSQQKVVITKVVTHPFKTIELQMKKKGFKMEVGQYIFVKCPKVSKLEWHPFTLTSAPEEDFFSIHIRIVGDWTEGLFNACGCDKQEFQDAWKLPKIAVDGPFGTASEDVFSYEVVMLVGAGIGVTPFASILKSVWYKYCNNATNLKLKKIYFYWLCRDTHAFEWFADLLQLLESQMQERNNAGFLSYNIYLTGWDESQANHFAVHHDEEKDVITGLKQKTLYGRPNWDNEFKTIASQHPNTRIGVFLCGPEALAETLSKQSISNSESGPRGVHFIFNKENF
# [9] = target: NADPH oxidase 4 (Homo sapiens) (UniProt Q9NPH5); assay: compounds shifting NOX4 Amplex Red fluorescence – cell-based, HEK293-NOX4, tetracycline-induced, NOX inhibitor project, primary screen (AID 1160); conditions: HEK293-NOX4, Amplex Red H2O2 fluorescence, 45 min; higher = more signal, called active from +8 up or from −8 down
# Sequence of NADPH oxidase 4 (Homo sapiens) (Q9NPH5 whole entry, looked up): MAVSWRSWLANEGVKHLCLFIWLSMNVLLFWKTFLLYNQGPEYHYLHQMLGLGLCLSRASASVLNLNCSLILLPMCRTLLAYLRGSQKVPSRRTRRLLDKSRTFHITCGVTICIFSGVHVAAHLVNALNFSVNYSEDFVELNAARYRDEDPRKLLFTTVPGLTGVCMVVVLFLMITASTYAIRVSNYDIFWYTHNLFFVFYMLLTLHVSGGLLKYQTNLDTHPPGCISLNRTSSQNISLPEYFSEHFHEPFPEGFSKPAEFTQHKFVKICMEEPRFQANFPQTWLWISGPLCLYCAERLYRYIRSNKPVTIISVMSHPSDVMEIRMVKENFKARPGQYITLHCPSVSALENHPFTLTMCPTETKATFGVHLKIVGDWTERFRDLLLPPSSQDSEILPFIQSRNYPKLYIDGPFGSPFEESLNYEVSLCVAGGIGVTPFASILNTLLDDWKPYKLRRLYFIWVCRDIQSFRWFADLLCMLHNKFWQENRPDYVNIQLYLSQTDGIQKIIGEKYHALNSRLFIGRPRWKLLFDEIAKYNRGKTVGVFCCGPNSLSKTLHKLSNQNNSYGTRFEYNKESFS
# [10] = target: NADPH oxidase 5 (Homo sapiens) (UniProt Q96PH1); assay: compounds shifting NOX5 Amplex Red fluorescence – cell-based, HEK293-NOX5, NOX inhibitor project, primary screen (AID 1161); conditions: HEK293-NOX5, ionomycin, 45 min, higher = more signal
# Sequence of NADPH oxidase 5 (Homo sapiens) (Q96PH1 whole entry, looked up): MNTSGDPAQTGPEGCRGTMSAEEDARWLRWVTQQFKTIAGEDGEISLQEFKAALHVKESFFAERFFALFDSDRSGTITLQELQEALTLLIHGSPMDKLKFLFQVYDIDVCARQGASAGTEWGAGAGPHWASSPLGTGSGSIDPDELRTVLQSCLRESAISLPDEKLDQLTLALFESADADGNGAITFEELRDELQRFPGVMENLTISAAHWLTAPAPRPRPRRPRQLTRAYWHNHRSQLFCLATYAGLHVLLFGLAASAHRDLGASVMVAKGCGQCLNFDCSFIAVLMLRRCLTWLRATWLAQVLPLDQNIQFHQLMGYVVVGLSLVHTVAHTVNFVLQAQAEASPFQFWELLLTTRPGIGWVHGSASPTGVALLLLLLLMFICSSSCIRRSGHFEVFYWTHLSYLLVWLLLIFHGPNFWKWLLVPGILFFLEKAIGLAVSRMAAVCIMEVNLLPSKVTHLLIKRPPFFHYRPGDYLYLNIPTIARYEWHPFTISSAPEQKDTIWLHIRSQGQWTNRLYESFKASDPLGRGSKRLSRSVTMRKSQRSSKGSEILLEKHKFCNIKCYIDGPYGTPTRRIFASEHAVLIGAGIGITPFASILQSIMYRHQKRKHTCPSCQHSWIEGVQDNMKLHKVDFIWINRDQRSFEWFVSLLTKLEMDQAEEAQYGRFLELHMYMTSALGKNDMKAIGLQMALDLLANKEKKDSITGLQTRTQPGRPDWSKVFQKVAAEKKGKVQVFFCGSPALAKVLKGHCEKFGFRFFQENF
# [11] = compound effects on lung adenocarcinoma cell viability – A549, calcein-AM fluorescence, 48 h, basal, profiling panel (AID 1162); conditions: higher = more signal; further: test concentration not given here
# [12] = compound effects on differentiated 3T3-L1 adipocyte viability – cell-based, 3T3-L1 adipocytes, calcein-AM fluorescence, 48 h, basal, profiling panel (AID 1163); conditions: 3T3-L1 adipocytes viability, higher = more signal; further: test concentration not given here
# [13] = compound effects on hepatocellular carcinoma cell viability – HepG2, calcein-AM fluorescence, 48 h, basal, profiling panel (AID 1164); conditions: higher = more signal; further: test concentration not given here
# [14] = compound effects on multiple myeloma cell viability – MM1S, calcein-AM fluorescence, 48 h, basal, profiling panel (AID 1165); conditions: higher = more signal; further: test concentration not given here
# [15] = calcein-AM signal in unstimulated myeloma cells – cell-based, calcein-AM fluorescence, 48 h, PK04 Diversity Set, profiling panel (AID 1166); conditions: RPMI8226 myeloma viability, higher = more signal;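 further: cells grown under basal conditions without added stimulus; test concentration not given here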
# [16] = JC-1 mitochondrial signal, unstimulated HepG2 cells – cell-based, JC-1 fluorescence, 24 h, 100 nL compound, profiling panel (AID 1167); conditions: HepG2 mitochondrial potential, higher = more signal; further: test concentration not given here
# [17] = JC-1 mitochondrial signal, unstimulated adipocytes – cell-based, JC-1 fluorescence, 3T3-L1 adipocytes, 24 h, 100 nL compound, profiling panel (AID 1168); conditions: JC-1 mitochondrial fluorescence, higher = more signal, called active from +8 up or from −8 down; further: test concentration not given here
# [18] = JC-1 mitochondrial signal, unstimulated myeloma cells – cell-based, JC-1 fluorescence, RPMI8226, 24 h, 100 nL compound, profiling panel (AID 1169); conditions: JC-1 mitochondrial potential fluorescence, higher = more signal; further: test concentration not given here
# [19] = JC-1 mitochondrial signal, unstimulated MM1S myeloma – cell-based, JC-1 fluorescence, 24 h, 100 nL compound, profiling panel (AID 1170); conditions: MM1S mitochondrial potential, higher = more signal; further: test concentration not given here
# [20] = resazurin metabolic signal in A549 cells – cell-based, resazurin fluorescence, 24 h, PK04 Diversity Set, profiling panel (AID 1171); conditions: A549 viability, higher = more signal, called active from +8 up or from −8 down; further: test concentration not given here
SMILES,z-score [1],composite z-score [2],z-score [3],z-score [4],z-score [5],z-score [6],z-score [7],z-score [8],z-score [9],z-score [10],z-score [11],z-score [12],z-score [13],z-score [14],z-score [15],z-score [16],z-score [17],z-score [18],z-score [19],z-score [20]
CC(C)N1CC=CC23O[C@@H]4C=CCOC(=O)[C@@H]4[C@H]2C(=O)N(CCCCCCO)[C@@H]3C1=O (stereo not given in full),0.864 (inactive),-0.184,0.855 (inactive),0.619 (inactive),0.343 (inactive),0.65 (inactive),-0.0596,0.936 (inactive),-0.482 (inactive),1.26,0.0698,0.105,-0.684,1.17,0.255,-0.202,-0.109 (inactive),0.0854,-0.249,0.64 (inactive)
CC(C)C(CO)N1C(=O)[C@@H]2[C@H]3C(=O)OCC=C[C@H]3OC23C=CCN(Cn2nnc4ccccc42)C(=O)[C@@H]13 (stereo not given in full),0.197 (inactive),-0.228,0.766 (inactive),0.123 (inactive),0.393 (inactive),0.0882 (inactive),0.234,0.699 (inactive),0.247 (inactive),0.94,-0.746,-0.191,-0.751,0.48,-0.653,-0.578,-0.373 (inactive),0.432,0.281,-0.274 (inactive)
Cc1ccccc1C(O)C1C=CC2C(=O)N(Cc3ccccc3)C(=O)C2N1n1cnnc1 (stereo not given),-0.534 (inactive),0.0722,1.4 (inactive),1.2 (inactive),0.341 (inactive),0.927 (inactive),-0.29,-0.4 (inactive),0.1 (inactive),0.067,-1.2,0.194,-0.734,-0.742,0.0991,-0.406,0.525 (inactive),-0.0549,-0.806,0.0882 (inactive)
C#CCOC(=O)N[C@H](C=CCCCC)c1ccccc1,-0.288 (inactive),0.289,0.801 (inactive),0.852 (inactive),0.599 (inactive),0.715 (inactive),-0.469,0.877 (inactive),-0.194 (inactive),-0.212,-1.18,-0.115,-0.517,-0.334,-0.508,1.47,-0.62 (inactive),0.15,0.0811,-0.28 (inactive)
COC(=O)[C@@]1(Cc2ccc(F)cc2)[C@H]2c3cc(C(=O)N(C)C)n(Cc4ccc(C)c(F)c4F)c3C[C@H]2CN1C(=O)c1ccccc1,-0.165 (inactive),0.159,5.08 (inactive),1.21 (inactive),0.306 (inactive),0.813 (inactive),0.101,0.561 (inactive),-0.0461 (inactive),0.169,0.674,-0.609,1.03,-0.144,0.299,3.29,0.157 (inactive),0.299,-0.605,0.0638 (inactive)
COC(=O)[C@]1(Cc2ccccc2N=[N+]=[N-])N=C(c2ccc(OCCCO)cc2)O[C@@H]1c1ccccc1,0.738 (inactive),-0.111,28.2 (active),27.2 (active),1.06 (inactive),7.41 (inactive),0.777,-1.49 (inactive),-0.013 (inactive),-1.12,-3.71,0.561,-5.71,-3.66,-4.01,-2.54,0.911 (inactive),-1.01,-2.86,-5.19 (inactive)
COC(=O)[C@@]1(Cc2ccc(OC)cc2)[C@H]2c3cc(C(=O)N4CCCC4)n(CCF)c3C[C@H]2CN1C(=O)c1ccccc1,-1.28 (inactive),2.49,10.4 (active),1.42 (inactive),2.39 (inactive),1.13 (inactive),0.181,-0.201 (inactive),-2.52 (inactive),-3.65,-1.41,1.71,-0.336,0.0026,-1.05,3.33,-1.65 (inactive),-0.178,-0.0401,-1.55 (inactive)
C[N+](C)(C)CCCC[C@@H]1NC(=O)[C@@H]2C[C@H](C(=O)O)[C@H](c3cccc(OCCO)c3)N2C1=O,1.03 (inactive),-0.286,2.2 (inactive),0.157 (inactive),-1.84 (inactive),0.276 (inactive),1.44,1.83 (inactive),0.877 (inactive),1.01,1.58,0.185,0.403,0.305,0.367,2.43,0.204 (inactive),0.423,0.17,1.13 (inactive)
COc1ccc([Si](C)(C)[C@H]2[C@H](CCO)O[C@@]3(C(=O)N(Cc4cccc(N5CCOC5=O)c4)c4ccccc43)[C@@H]2C)cc1,-0.286 (inactive),-0.0917,31.7 (active),29.4 (active),1.37 (inactive),3.36 (inactive),0.469,-1.96 (inactive),0.553 (inactive),0.479,-0.162,-0.824,-0.925,-2.43,-3.25,-0.0995,2.01 (inactive),-1.09,-1.79,-2.22 (inactive)
